Screening results: PubChem, NMMLSC
GRK2 inh – blocks RNA aptamer binding to human GRK2. P25098. bead flow cytometry, FAM-aptamer displacement from GRK2. inhibition of aptamer binding, % at 10 µM. 0.59% of 330,000 active;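 active = inhibition of aptamer binding above 40%, roughly 3 SD of noise, on plates passing a quality check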;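 note: median bead fluorescence of bound FAM aptamer so fluorescent compounds give negative values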
MEKK3 PB1 HTS – modulators (inhibitors or enhancers) of MEK5 binding to human MEKK3 PB1 domain. bead-based flow cytometry, Alexa488-MEK5 binding to MEKK3; actives lie on both sides; 0 = blocked by unlabeled MEK5, 100 = vehicle. binding response (% of control), % at 10 µM. AID 1529. Q99759. 1.4% of 290,000 active;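 active = binding response more than 3 SD above or below the average of its plate-row segment, actives on both sides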;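 note: Alexa488 bead fluorescence after subtracting the streptavidin-only scavenger bead signal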
Target sequence (Q99759 whole entry, looked up, the tested form may be a part): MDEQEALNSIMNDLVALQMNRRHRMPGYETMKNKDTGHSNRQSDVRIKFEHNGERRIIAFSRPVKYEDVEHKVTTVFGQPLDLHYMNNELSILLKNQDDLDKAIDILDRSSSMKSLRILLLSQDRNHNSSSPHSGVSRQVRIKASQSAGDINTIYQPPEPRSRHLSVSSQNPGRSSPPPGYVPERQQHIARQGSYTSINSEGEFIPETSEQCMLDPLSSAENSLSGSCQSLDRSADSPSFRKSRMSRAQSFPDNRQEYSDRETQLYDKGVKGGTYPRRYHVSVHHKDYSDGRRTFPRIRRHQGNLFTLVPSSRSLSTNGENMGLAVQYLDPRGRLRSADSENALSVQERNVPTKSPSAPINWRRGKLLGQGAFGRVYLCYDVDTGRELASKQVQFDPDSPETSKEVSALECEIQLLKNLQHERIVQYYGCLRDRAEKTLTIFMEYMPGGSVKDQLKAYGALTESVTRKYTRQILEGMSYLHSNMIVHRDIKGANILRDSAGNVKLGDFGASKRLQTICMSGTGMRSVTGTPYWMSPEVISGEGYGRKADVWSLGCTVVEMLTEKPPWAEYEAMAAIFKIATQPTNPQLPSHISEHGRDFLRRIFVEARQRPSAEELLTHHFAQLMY
MEKK2wt PB1 HTS – raises or lowers MEK5 binding to wildtype human MEKK2 PB1 domain; Q9Y2U5; bead flow cytometry, Alexa488-MEK5 binding to MEKK2 WT; actives lie on both sides; binding response (% of control), % at 10 µM; 1.1% of 290,000 active; AID 1531; in the data active = binding response below about 67% or above about 130%
MEKK2 mut-MEK5 – signal of MEK5 binding to mutant human MEKK2 PB1 domain; percent response, % at 10 µM; bead flow cytometry, Alexa488-MEK5 binding to MEKK2 mutant; 0.35% of 290,000 active; in the data active = percent response above about 24%, passing the limit was not always enough
Numbers without * were called inactive; nt = no result shown; [ ] = dose if it differs, or a comment. In the library only some 2.5% were active in any assay of this set; here they are far more common.

SMILES	GRK2 inh	MEKK3 PB1 HTS	MEKK2wt PB1 HTS	MEKK2 mut-MEK5
CCN1CCN(c2cc(N3CCN(C(=O)c4ccco4)CC3)c3c4c(onc24)-c2ccccc2C3=O)CC1	0.0	78.0*[inhibitor]	86.0	-1.0
Cc1cc(NS(=O)(=O)c2ccc(Nc3nc(-c4sc(C)nc4C)cs3)cc2)no1	nt	-1.0*[inhibitor]	-2.0*[inhibitor]	-22.0
N=C1S/C(=C\c2ccccc2F)C(=O)N1c1ccc(F)cc1	0.0	114.0	107.0	0.0
Nc1nn(S(=O)(=O)c2ccccc2)cc1-c1ccc([N+](=O)[O-])cc1	8.0	98.0	102.0	-1.0
N#Cc1ccc(CN2CCN(CC(=O)NCCc3ccc(Cl)cc3Cl)CC2)cc1	0.0	103.0	151.0*	28.0*
C[C@]12c3[nH]c4ccccc4c3CCN1C(=O)C(CC(=O)NCCc1ccccn1)C[C@@H]2C(=O)N1CCOCC1 (stereo partly drawn)	81.0*	nt	nt	nt
O=C1C2CC=C(Cl)CC2C(=O)N1CCC[n+]1cccc2ccccc21 (stereo not drawn)	83.0*	117.0	106.0	2.0
Cc1c(C)n(C)c2ccc(C(=O)NCCCN(C)C3CCCCC3)cc12	0.0	101.0	145.0*	12.0
CCN(CC)CCN(C(=O)c1cc2ccccc2cc1OC)c1nc2ccc(F)cc2s1	0.0	104.0	140.0*	20.0
Fc1ccc(NC(=S)NN2CCOCC2)cc1Cl	0.0	108.0	107.0	0.0
CNC[C@H]1Oc2c(NS(=O)(=O)c3ccccc3)cccc2C(=O)N([C@H](C)CO)C[C@@H]1C	7.0	nt	nt	nt
Cc1cc(Nc2ccc(Cl)cc2)nc(NCc2ccccc2)n1	0.0	110.0	159.0*	12.0
O=C(Nc1ccc(Cl)c([N+](=O)[O-])c1)C(Sc1ccccc1)c1ccccc1 (stereo not drawn)	0.0	95.0	127.0	0.0
O=C1C(Cc2ccccc2)NC(=S)N1c1ccccc1 (stereo not drawn)	0.0	82.0	84.0	-9.0
COc1ccc(CCNC(=O)CN2CCCc3ccccc32)cc1OC	0.0	98.0	98.0	0.0
CCN(CC)c1ccc(/C=C/c2cccc[n+]2C)c(OC)c1	0.0	98.0	12.0*	21.0
CCN1CCN(S(=O)(=O)c2cc(OCC(=O)NC3CCCCC3)c(C)cc2Cl)CC1	0.0	3.0*[inhibitor]	3.0*[inhibitor]	-15.0
O=C1CC(=O)N(Cc2ccco2)C(=O)N1	89.0*	nt	nt	nt
CCN(CC)CCN(C(=O)c1ccc2ncsc2c1)c1nc2cc3c(cc2s1)OCO3	0.0	101.0	116.0	8.0
COc1ccc(-c2nn(-c3ccccc3)cc2CO)cc1	2.0	107.0	102.0	9.0
O=C(Nc1ccccc1)/C(=C\c1ccccc1)NC(=O)c1ccco1	2.0	97.0	97.0	-9.0
NS(=O)(=O)c1ccc(N/C=C\C(=O)c2ccc3ccccc3c2)cc1	49.0*	99.0	109.0	7.0
Cc1cccc(C(=O)N/C(=C\c2ccc(C)o2)C(=O)O)c1	4.0	98.0	-3.0*	2.0
COc1ccc2cc3c(N)nn(C(=O)c4cccc([N+](=O)[O-])c4)c3nc2c1	73.0*	116.0	95.0	-2.0
CCN(C[C@H]1N[C@@](CC)(C(=O)OC)[C@H]2C(=O)N(C)C(=O)[C@@H]12)S(=O)(=O)c1ccc(-c2ccccc2)cc1	0.0	nt	nt	nt
SMILES	GRK2 inh	MEKK3 PB1 HTS	MEKK2wt PB1 HTS	MEKK2 mut-MEK5
Cn1c(-c2ccc(F)cc2)cc2onc(-c3c(F)cccc3Cl)c2c1=O	52.0*	nt	nt	nt
Cc1cccc2c1-c1sc(C(=O)NCCCN3CCC(C)CC3)cc1CO2	0.0	107.0	186.0*	29.0*
CCN(CC)CCN(C(=O)c1ccc2ccccc2c1)c1nc2ccc(OC)cc2s1	1.0	105.0	127.0	14.0
N=C1S/C(=C\c2cccc3ccccc23)C(=O)N1c1ccc(F)cc1	0.0	144.0*	102.0	0.0
CCC(=O)Nc1nc2ccc(S(C)(=O)=O)cc2s1	0.0	124.0	108.0	5.0
CC[N+]1=C(C)C(C)(C)c2cc(C)ccc21	34.0	100.0	77.0	-3.0
Cn1c(CN2CCCCC2)nc2cc(NC(=O)c3cccs3)ccc21	1.0	98.0	97.0	-3.0
C/C(=N/NC(=O)Nc1ccccc1)c1ccc(C)cc1	2.0	99.0	103.0	-1.0
CCN1CCN(c2oc(-c3ccc(OC)cc3)nc2C#N)CC1	4.0	98.0	102.0	5.0
COc1ccc(/C=N/Nc2nnc(Cc3ccc(OC)c(OC)c3)c(=O)[nH]2)cc1	1.0	96.0	101.0	3.0
NC(=O)c1ccsc1NC(=O)CCS(=O)(=O)c1ccccc1	3.0	100.0	98.0	0.0
COc1ccc(CN2CCNC(=O)C2CC(=O)NC2CCCCCCC2)cc1C (stereo not drawn)	0.0	108.0	128.0	28.0*
COc1ccc(-c2cc(C#N)nc(N3CCN(C)CC3)n2)cc1	0.0	94.0	101.0	-3.0
